Reference: PubChem BioAssay (EPA / NIEHS)
Calls of active or inactive are those of the source. The calls were made as follows: active = hit-call score of the fitted dose curve at least 0.9, where 1 is the maximum; inactive = score below 0.9.

Tests used:
Conditions in all cases: mRNA level, 48 h; actives raise or lower the signal
[1] = read-out: catalase (CAT), CAT (gene 847); experiment: LTEA_HepaRG_CAT: Life Technologies and Expression Analysis (LTEA) Assay for catalase (CAT) using HepaRG (AID 2283452)
Procedure, shortened: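 Expression of CAT was quantified by TaqMan qRT-PCR with ACTB/GAPDH/POLR2A normalization after 48 h chemical exposure of HepaRG. Eight-point half-log series, top 100 uM, in 0.5% DMSO; gain or loss fitted against vehicle.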

[2] = read-out: flavin-containing dimethylaniline monooxygenases 3 (FMO3), FMO3 (gene 2328); experiment: LTEA_HepaRG_FMO3: Life Technologies and Expression Analysis (LTEA) Assay for flavin-containing dimethylaniline monooxygenases 3 (FMO3) using HepaRG (AID 2283453);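 as to AC50: differentiated human HepaRG liver cells in serum-free induction medium; FMO3 transcript by TaqMan qRT-PCR normalized to ACTB GAPDH and POLR2A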
Procedure, shortened: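 HepaRG, 48 h exposure, 8-pt half-log series from 100 uM, 0.5% DMSO vehicle, duplicates; FMO3 transcript by Fluidigm TaqMan qRT-PCR, housekeeping-normalized; gain/loss fit vs DMSO.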

[3] = read-out: Cytochrome P450 (CYP1A1), CYP1A1 (gene 1543); experiment: LTEA_HepaRG_CYP1A1: Life Technologies and Expression Analysis (LTEA) Assay for Cytochrome P450 (CYP1A1) using HepaRG (AID 2283454)
Procedure, shortened: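 CYP1A1 transcript levels measured by Fluidigm qRT-PCR against three housekeeping genes, 48 h after chemical dosing of human HepaRG cells (highest concentration 100 uM, half-log steps, 0.5% DMSO vehicle). Gain or loss of signal fitted relative to DMSO.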

[4] = read-out: CFLAR gene, CFLAR (gene 8837); experiment: LTEA_HepaRG_CFLAR: Life Technologies and Expression Analysis (LTEA) Assay for CFLAR gene using HepaRG (AID 2283455)
Procedure, shortened: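 HepaRG, 48 h exposure, 8-pt conc-response (100 uM top, half-log), 0.5% DMSO vehicle, duplicates. CFLAR expression by qRT-PCR; ACTB/GAPDH/POLR2A normalization; gain or loss fit vs DMSO baseline.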

[5] = read-out: Forkhead box O1 (FOXO1), FOXO1 (gene 2308); experiment: LTEA_HepaRG_FOXO1: Life Technologies and Expression Analysis (LTEA) Assay for Forkhead box O1 (FOXO1) using HepaRG (AID 2283456)
Procedure, shortened: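 Readout is FOXO1 transcript level by multiplexed qRT-PCR against three housekeeping genes, curve-fitted in both directions relative to 0.5% DMSO vehicle. Human HepaRG cultures received chemicals for 48 h, up to 100 uM in half-log steps.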

[6] = read-out: growth arrest and DNA damage 45 (GADD45A), GADD45A (gene 1647); experiment: LTEA_HepaRG_GADD45A: Life Technologies and Expression Analysis (LTEA) Assay for growth arrest and DNA damage 45 (GADD45A) using HepaRG (AID 2283458)
Procedure, shortened: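 Human HepaRG liver cells are treated in duplicate for 48 h with chemicals in 0.5% DMSO, highest concentration 100 uM. Expression is read by qRT-PCR and analyzed in both directions against vehicle.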

[7] = read-out: Forkhead box O3 (FOXO3), FOXO3 (gene 2309); experiment: LTEA_HepaRG_FOXO3: Life Technologies and Expression Analysis (LTEA) Assay for Forkhead box O3 (FOXO3) using HepaRG (AID 2283459)
Procedure, shortened: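 HepaRG, 48 h post-dose; 8 conc., half-log from 100 uM, 0.5% DMSO, duplicates; serum-free induction medium. Readout: FOXO3 mRNA, TaqMan qRT-PCR, housekeeping-normalized. Bidirectional curve fit vs DMSO baseline.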

[8] = read-out: ABC Transporter (ABCB1), ABCB1 (gene 5243); experiment: LTEA_HepaRG_ABCB1: Life Technologies and Expression Analysis (LTEA) Assay for ABC Transporter (ABCB1) using HepaRG (AID 2283460)
Procedure, shortened: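 Expression of ABCB1 was quantified by qRT-PCR against three housekeeping genes after human HepaRG cultures received test chemicals for 48 hours. Concentrations spanned eight half-log steps topping at 100 uM in 0.5% DMSO; gain or loss of signal was fitted relative to vehicle.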

[9] = read-out: growth arrest and DNA damage 45 (GADD45B), GADD45B (gene 4616); experiment: LTEA_HepaRG_GADD45B: Life Technologies and Expression Analysis (LTEA) Assay for growth arrest and DNA damage 45 (GADD45B) using HepaRG (AID 2283461)
Procedure, shortened: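 Transcript level quantified by Fluidigm TaqMan qRT-PCR with three housekeeping genes for normalization, analyzed for up- or down-regulation against 0.5% DMSO. HepaRG cultures dosed 48 h at eight half-log concentrations up to 100 uM, duplicates.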

[10] = read-out: ABC Transporter (ABCC3), ABCC3 (gene 8714); experiment: LTEA_HepaRG_ABCC3: Life Technologies and Expression Analysis (LTEA) Assay for ABC Transporter (ABCC3) using HepaRG (AID 2283462)
Procedure, shortened: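 Transcript level by TaqMan qRT-PCR, normalised to three housekeeping genes, fitted in both directions relative to vehicle. Chemicals tested in duplicate at eight half-log concentrations up to 100 uM for 48 h on HepaRG cells (0.5% DMSO).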

[11] = read-out: ABC Transporter (ABCB11), ABCB11 (gene 8647); experiment: LTEA_HepaRG_ABCB11: Life Technologies and Expression Analysis (LTEA) Assay for ABC Transporter (ABCB11) using HepaRG (AID 2283463)
Procedure, shortened: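 ABCB11 transcript levels are read by Fluidigm TaqMan qRT-PCR after 48 h chemical treatment of human HepaRG cells. Concentrations span 100 uM downward in half-log steps with 0.5% DMSO; gain or loss is fitted against DMSO controls.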

[12] = read-out: ABC Transporter (ABCC2), ABCC2 (gene 1244); experiment: LTEA_HepaRG_ABCC2: Life Technologies and Expression Analysis (LTEA) Assay for ABC Transporter (ABCC2) using HepaRG (AID 2283464)
Procedure, shortened: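 Endpoint is ABCC2 transcript level from qRT-PCR, normalized to three housekeeping genes and fitted bidirectionally relative to DMSO. Human HepaRG cells received test chemical for 48 h at up to 100 uM (8 points, half-log steps, 0.5% DMSO), duplicate wells.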

[13] = read-out: Broad substrate specificity ATP-binding cassette transporter ABCG2 (Homo sapiens) (UniProt Q9UNQ0); experiment: LTEA_HepaRG_ABCG2: Life Technologies and Expression Analysis (LTEA) Assay for ABC Transporter (ABCG2) using HepaRG (AID 2283465)
Procedure, shortened: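 Read-out is ABCG2 mRNA induction or loss quantified by qRT-PCR after 48 h chemical treatment of human HepaRG cells, normalized to three housekeeping genes. Concentrations reached 100 uM top in half-log steps; fitting was bidirectional against 0.5% DMSO.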

[14] = read-out: ATP-citrate lyase (ACLY), ACLY (gene 47); experiment: LTEA_HepaRG_ACLY: Life Technologies and Expression Analysis (LTEA) Assay for ATP-citrate lyase (ACLY) using HepaRG (AID 2283466)
Procedure, shortened: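 HepaRG, 48 h exposure, 8-pt half-log dilutions (top 100 uM), 0.5% DMSO. Readout: ACLY mRNA, TaqMan qRT-PCR, housekeeping-normalized (ACTB/GAPDH/POLR2A). Bidirectional curve fit vs DMSO.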

[15] = read-out: Peroxisomal acyl-coenzyme A oxidase 1 (ACOX1) gene, ACOX1 (gene 51); experiment: LTEA_HepaRG_ACOX1: Life Technologies and Expression Analysis (LTEA) Assay for Peroxisomal acyl-coenzyme A oxidase 1 (ACOX1) gene using HepaRG (AID 2283467)
Procedure, shortened: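 Measured by qRT-PCR against three housekeeping genes: ACOX1 transcript change in human HepaRG cells after 48 h dosing. Concentrations ran up to 100 uM in half-log steps. Curves were fitted bidirectionally relative to 0.5% DMSO.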

[16] = read-out: Alkaline Phosphatase, Placental (ALPP) gene, ALPP (gene 250); experiment: LTEA_HepaRG_ALPP: Life Technologies and Expression Analysis (LTEA) Assay for Alkaline Phosphatase, Placental (ALPP) gene using HepaRG (AID 2283468);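 as to AC50: differentiated human HepaRG liver cells in serum-free induction medium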
Procedure, shortened: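 ALPP transcript level, measured by qRT-PCR and normalized to three housekeeping genes (ACTB, GAPDH, POLR2A), after 48 h dosing of differentiated HepaRG in serum-free induction medium. Top concentration 100 uM with half-log dilutions (8 points, 0.5% DMSO, duplicates); bidirectional fitting relative to DMSO.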

[17] = read-out: Bcl-2 (BAD) gene, BAD (gene 572); experiment: LTEA_HepaRG_BAD: Life Technologies and Expression Analysis (LTEA) Assay for Bcl-2 (BAD) gene using HepaRG (AID 2283469)
Procedure, shortened: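 BAD transcript change, measured by qRT-PCR against three housekeeping genes and fitted in both directions relative to 0.5% DMSO, after 48 h chemical treatment of human HepaRG liver cells at concentrations up to 100 uM.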

[18] = read-out: Bcl-2 (BAX) gene, BAX (gene 581); experiment: LTEA_HepaRG_BAX: Life Technologies and Expression Analysis (LTEA) Assay for Bcl-2 (BAX) gene using HepaRG (AID 2283470)
Procedure, shortened: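 Concentration-response endpoint fitted in both directions relative to 0.5% DMSO vehicle. Human HepaRG cultures receive test chemicals for 48 h at up to 100 uM; BAX mRNA is quantified by qRT-PCR against housekeeping genes.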

[19] = read-out: adenosine kinase (ADK) gene, ADK (gene 132); experiment: LTEA_HepaRG_ADK: Life Technologies and Expression Analysis (LTEA) Assay for adenosine kinase (ADK) gene using HepaRG (AID 2283471)
Procedure, shortened: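 HepaRG (human liver), 48 h chemical exposure, 8-pt half-log series, top 100 uM, 0.5% DMSO vehicle. Readout: ADK mRNA by qRT-PCR vs housekeeping genes; bidirectional curve fit relative to DMSO baseline.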

Measured: AC50

Chain of Broad substrate specificity ATP-binding cassette transporter ABCG2 (Homo sapiens) (Q9UNQ0 whole entry, looked up): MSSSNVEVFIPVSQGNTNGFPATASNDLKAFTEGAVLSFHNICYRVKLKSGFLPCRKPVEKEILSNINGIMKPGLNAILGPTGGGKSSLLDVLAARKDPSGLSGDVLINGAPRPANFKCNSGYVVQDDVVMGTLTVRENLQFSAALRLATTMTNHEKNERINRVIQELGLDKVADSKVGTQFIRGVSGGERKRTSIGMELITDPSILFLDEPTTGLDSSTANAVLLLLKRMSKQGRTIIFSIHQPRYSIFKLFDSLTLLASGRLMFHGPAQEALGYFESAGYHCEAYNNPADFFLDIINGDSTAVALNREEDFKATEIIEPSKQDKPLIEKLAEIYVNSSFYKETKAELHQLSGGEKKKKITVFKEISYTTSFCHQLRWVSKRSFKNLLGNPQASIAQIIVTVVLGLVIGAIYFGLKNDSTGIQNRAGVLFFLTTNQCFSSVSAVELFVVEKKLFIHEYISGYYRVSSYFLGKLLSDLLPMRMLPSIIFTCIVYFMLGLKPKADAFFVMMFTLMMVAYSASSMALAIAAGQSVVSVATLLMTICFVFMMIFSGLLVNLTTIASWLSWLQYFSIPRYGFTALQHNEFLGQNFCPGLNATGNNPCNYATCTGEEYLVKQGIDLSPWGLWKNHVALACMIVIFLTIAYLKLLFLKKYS

C[N+](C)(C)CC1CO1 (stereo unspecified)
active: [3] 50 µM
inactive: [1] | [2] | [4] | [5] | [6] | [7] | [8] | [9] | [10] | [11] | [12] | [13] | [14] | [15] | [16] | [17] | [18] | [19]

O=C(N[C@H](c1ccccc1)[C@@H]1CN2CCC1CC2)c1c(Cl)ccc(C(F)(F)F)c1Cl
inactive: [7] | [11] | [13] | [17]
active: [1] 68.5 µM | [2] 65.9 µM | [3] 11 µM | [4] 82.4 µM | [6] 46.2 µM | [8] 13.5 µM | [9] 46.2 µM | [10] 36.3 µM | [12] 71.8 µM | [14] 78.7 µM | [15] 70.3 µM | [16] 11.8 µM | [18] 75.3 µM | [19] 58 µM

Cc1ccc(N=C=O)cc1N=C=O
inactive: [4] | [5] | [6] | [7] | [8] | [9] | [10] | [12] | [13] | [15] | [16] | [17] | [18] | [19]
active: [1] 19.7 µM | [2] 31.2 µM | [3] 40.4 µM | [11] 20.2 µM | [14] 12.5 µM
